The whole screen tested about 5,500 compounds, of which about 2,000 (36%) were called active. Inconclusive results (about 18%) are left out. No stated cut-off is given here; in the data, active means normalized growth mostly below about 0.91 (no sharp cut-off); inconclusive means no clear call, values can overlap the other calls; inactive means mostly above about 0.92. Some of the results follow.
Experiment: chemical genetic growth profiling, strain panel (AID 1159580);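 further: tested at 20 µM; growth read once vehicle control cultures reached saturation at 30 °C; 1 = growth at the plate median or of vehicle wells; lower values mean less growth of the strain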
Conditions: growth OD

Measured: normalized growth

NCC(N)C(=O)c1ccccc1 (stereo not drawn)
inactive: S. cerevisiae deletion strains, locus YJR043C, strain POL32, hits give low values 1.01 | S. cerevisiae deletion strains, locus YJR066W, strain TOR1, hits give low values 0.969 | S. cerevisiae deletion strains, locus YKL009W, strain mrt4, hits give low values 1.1 | S. cerevisiae deletion strains, locus YKL068W, hits give low values 1.03 | S. cerevisiae deletion strains, locus YKL085W, strain MDH1 (second series), hits give low values 1.02 | S. cerevisiae deletion strains, locus YKL085W, strain MDH1, hits give low values 1.02 | S. cerevisiae deletion strains, locus YKL160W, strain elf1, hits give low values 1.02 | S. cerevisiae deletion strains, locus YKL190W, strain CNB1, hits give low values 1.01 | S. cerevisiae deletion strains, locus YKR001C, strain vps1, hits give low values 0.979 | S. cerevisiae deletion strains, locus YKR026C, strain gcn3, hits give low values 1.02 | S. cerevisiae deletion strains, locus YKR091W, strain srl3, hits give low values 1.02 | S. cerevisiae deletion strains, locus YLL001W, strain dnm1, hits give low values 1.02 | S. cerevisiae deletion strains, locus YLL026W, hits give low values 1.03 | S. cerevisiae deletion strains, locus YLL041C, strain sdh2, hits give low values 1.02 | S. cerevisiae deletion strains, locus YLR027C, strain aat2, hits give low values 1.03 | S. cerevisiae deletion strains, locus YLR039C, strain RIC1, hits give low values 1.04 | S. cerevisiae deletion strains, locus YLR058C, strain SHM2, hits give low values 1.01 | S. cerevisiae deletion strains, locus YLR102C, strain apc9, hits give low values 0.992 | S. cerevisiae deletion strains, locus YLR113W, strain HOG1, hits give low values 0.949 | S. cerevisiae deletion strains, locus YLR221C, strain rsa3, hits give low values 1.04 | S. cerevisiae deletion strains, locus YLR258W, strain gsy2, hits give low values 1 | S. cerevisiae deletion strains, locus YLR262C, strain YPT6 (second series), hits give low values 1.03 | S. cerevisiae deletion strains, locus YLR262C, strain YPT6, hits give low values 1.06 | S. cerevisiae deletion strains, locus YLR268W, strain sec22, hits give low values 0.991 | S. cerevisiae deletion strains, locus YLR320W, strain mms22, hits give low values 1.04 | S. cerevisiae deletion strains, locus YLR330W, strain CHS5, hits give low values 1.04 | S. cerevisiae deletion strains, locus YLR342W, strain FKS1 (second series), hits give low values 0.985 | S. cerevisiae deletion strains, locus YLR342W, strain FKS1, hits give low values 1.01 | S. cerevisiae deletion strains, locus YLR357W, strain rsc2, hits give low values 1.03 | S. cerevisiae deletion strains, locus YLR370C, strain arc18, hits give low values 1.05 | S. cerevisiae deletion strains, locus YLR371W, strain rom2, hits give low values 1 | S. cerevisiae deletion strains, locus YLR384C, strain iki3, hits give low values 1.03 | S. cerevisiae deletion strains, locus YLR418C, strain cdc73, hits give low values 0.987 | S. cerevisiae deletion strains, locus YML016C, strain PPZ1, hits give low values 1 | S. cerevisiae deletion strains, locus YML032C, strain rad52, hits give low values 1.01 | S. cerevisiae deletion strains, locus YML120C, strain ndi1, hits give low values 1 | S. cerevisiae deletion strains, locus YML124C, strain tub3, hits give low values 1.01 | S. cerevisiae deletion strains, locus YMR058W, strain fet3, hits give low values 1.05 | S. cerevisiae deletion strains, locus YMR078C, strain ctf18, hits give low values 1.01 | S. cerevisiae deletion strains, locus YMR125W, strain sto1, hits give low values 1.01 | S. cerevisiae deletion strains, locus YMR129W, hits give low values 1.04 | S. cerevisiae deletion strains, locus YMR205C, strain PFK2, hits give low values 1.06 | S. cerevisiae deletion strains, locus YMR223W, strain ubp8, hits give low values 1.04 | S. cerevisiae deletion strains, locus YMR231W, strain pep5, hits give low values 1.03 | S. cerevisiae deletion strains, locus YMR307W, strain GAS1, hits give low values 0.964 | S. cerevisiae deletion strains, locus YNL067W, strain RPL9B, hits give low values 1 | S. cerevisiae deletion strains, locus YNL071W, strain lat1, hits give low values 1.02 | S. cerevisiae deletion strains, locus YNL153C, strain GIM3, hits give low values 1.01 | S. cerevisiae deletion strains, locus YNL183C, strain NPR1, hits give low values 0.901 | S. cerevisiae deletion strains, locus YNL209W, strain ssb2, hits give low values 1.03 | S. cerevisiae deletion strains, locus YNL233W, strain BNI4, hits give low values 1.02 | S. cerevisiae deletion strains, locus YNL248C, strain rpa49, hits give low values 1.03 | S. cerevisiae deletion strains, locus YNL250W, strain rad50, hits give low values 1.02 | S. cerevisiae deletion strains, locus YNL271C, strain bni1, hits give low values 1.01 | S. cerevisiae deletion strains, locus YNL298W, strain CLA4, hits give low values 1.01 | S. cerevisiae deletion strains, locus YNL307C, strain MCK1, hits give low values 0.996 | S. cerevisiae deletion strains, locus YNL322C, strain KRE1 (second series), hits give low values 1.01 | S. cerevisiae deletion strains, locus YNL322C, strain KRE1, hits give low values 1.01 | S. cerevisiae deletion strains, locus YNR049C, strain mso1, hits give low values 1.03 | S. cerevisiae deletion strains, locus YNR052C, strain pop2, hits give low values 0.994 | S. cerevisiae deletion strains, locus YOL012C, strain htz1 1.74 | S. cerevisiae deletion strains, locus YOL147C, strain pex11, hits give low values 0.993 | S. cerevisiae deletion strains, locus YOR001W, strain rrp6, hits give low values 1.04 | S. cerevisiae deletion strains, locus YOR061W, strain CKA2, hits give low values 1.01 | S. cerevisiae deletion strains, locus YOR069W, strain VPS5, hits give low values 1.01 | S. cerevisiae deletion strains, locus YOR070C, strain gyp1, hits give low values 1.04 | S. cerevisiae deletion strains, locus YOR080W, strain dia2, hits give low values 1.05 | S. cerevisiae deletion strains, locus YOR083W, strain WHI5, hits give low values 1.02 | S. cerevisiae deletion strains, locus YOR106W, strain vam3, hits give low values 1.02 | S. cerevisiae deletion strains, locus YOR136W, strain idh2, hits give low values 1.01 | S. cerevisiae deletion strains, locus YOR144C, strain elg1, hits give low values 0.996 | S. cerevisiae deletion strains, locus YOR184W, strain ser1, hits give low values 0.994 | S. cerevisiae deletion strains, locus YOR231W, strain MKK1, hits give low values 0.962 | S. cerevisiae deletion strains, locus YOR265W, strain rbl2, hits give low values 1.05 | S. cerevisiae deletion strains, locus YOR270C, strain vph1, hits give low values 1.11 | S. cerevisiae deletion strains, locus YOR290C, strain snf2, hits give low values 1 | S. cerevisiae deletion strains, locus YOR316C, strain cot1, hits give low values 0.993 | S. cerevisiae deletion strains, locus YPL051W, strain arl3, hits give low values 1.04 | S. cerevisiae deletion strains, locus YPL078C, strain atp4, hits give low values 1.02 | S. cerevisiae deletion strains, locus YPL106C, strain sse1, hits give low values 1.01 | S. cerevisiae deletion strains, locus YPL240C, strain hsp82, hits give low values 1.02 | S. cerevisiae deletion strains, locus YPL256C, strain CLN2, hits give low values 0.96 | S. cerevisiae deletion strains, locus YPR119W, strain clb2, hits give low values 0.999 | S. cerevisiae deletion strains, locus YPR141C, strain kar3, hits give low values 1.01 | S. cerevisiae deletion strains, locus YPR163C, strain tif3, hits give low values 0.995 | S. cerevisiae deletion strains, locus YPR167C, strain met16, hits give low values 1.01 | S. cerevisiae deletion strains, strain wtn01, hits give low values 0.999 | S. cerevisiae strains, strain wild type, hits give low values 1.02

From PubChem BioAssay AID1159580 (chemical genetic matrix, 2015)
